Screens (PubChem BioAssay)
PINK1 expr mod – PINK1 expression modulation | 410,000 compounds, 0.2% hits | AID 624263 | PINK1 immunofluorescence, high-content cytometry, 24 h | Potency, µM (titrated, usually from 76.6 µM), for inactives: at the top dose activation (PINK1 increase), most hits filed as activators; active = well fitted activation curve with a large enough effect; inconclusive = small, poorly fitted or top-dose-only effect; cell line not stated here; note: % of control where 0% means no effect; nearly all actives have a fitted effect of over 65% in size
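Readout is PINK1 immunofluorescence, quantified alongside mitochondrial, cell and nuclear markers by laser-scanning microplate cytometry. Cells from a stable line were exposed to compound titrations (5 concentrations) for 24 hours, with CCCP controls.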
KB-V1 cytotox – KB-V1 MDR subline cytotoxicity; AID 1347076; 400,000 compounds, 3.4% hits; KB-V1 MDR cells viability, CellTiter-Glo, 72 h; Potency, µM (series often up to 46.1 µM), actives largely listed as cytotoxic; note: % is set by controls: 0 for no effect and ±100 for the full control effect; nearly all actives have a fitted effect of over 60% in size
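Drug-selected KB-V1 cells, grown in DMEM lacking phenol red with 10% FBS, receive compound titrations; after three days at 37 degrees C, surviving cell ATP is quantified by CellTiter-Glo luminescence and responses normalized and curve-fitted.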
SW480 rereplic – DNA re-replication induction in SW480 cells. 340,000 compounds, 1.8% hits. AID 624297. SW480 DNA re-replication, Hoechst DNA content imaging, 48 h. Potency, µM (top dose mostly 46.1 µM), inactives show top-dose re-replication activation, usual class: activators; note: % of control where 0% means no effect; nearly all actives have a fitted effect of over 55% in size
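Image-based read-out: total Hoechst fluorescence of nuclei (405 nm excitation, 500-530 nm emission), with hits raising the fraction of high-intensity nuclei. SW480 colon cells incubated 48 hr with compounds at 37 C.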
MCF10A rerep – DNA re-replication induction in MCF 10a cells | MCF 10A DNA re-replication, Hoechst nuclear intensity, 48 h | Potency, µM (series often up to 46.1 µM), for inactives: at the top dose activity, positive = re-replication, most hits filed as activators | 350,000 compounds, 2.9% hits | AID 624296; note: % of control where 0% means no effect; nearly all actives have a fitted effect of over 50% in size
KB-3-1 cytotox – kills parental KB-3-1 adenocarcinoma cells; KB-3-1 viability, CellTiter-Glo ATP luminescence, 72 h; Potency, µM (titrated, usually from 46.1 µM), usual class: cytotoxic; 400,000 compounds, 1.4% hits; AID 1347075; note: % is set by controls: 0 for no effect and ±100 for the full control effect; nearly all actives have a fitted effect of over 60% in size
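Cells are dispensed, compounds pinned in, plates held at 37 °C for 72 h, then CellTiter-Glo is added and luminescence read after 10 minutes. Cell line: parental KB-3-1 in phenol-red-free DMEM, 10% FBS.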
TSG101-PTAP inh – blocks PTAP/TSG101 interaction to inhibit HIV-1 budding | AID 493005 | Fluorescence polarization, FITC-PTAP peptide / Tsg101 binding | 340,000 tested, under 10 active | Potency, µM (highest dose often 115 µM), without a hit: at the highest dose activity change, negative = inhibition, actives largely listed as inhibitors; active = well fitted inhibition curve with a large enough effect in the main read-out, with a control signal flat, not every such curve was filed as active; inconclusive = small, poorly fitted or top-dose-only effect, or effect the other way, or a change in a side signal; inactive = no such curve, though single readings can be large or run the other way; note: % of control where 0% means no effect
Target sequence (Q99816 whole entry, looked up): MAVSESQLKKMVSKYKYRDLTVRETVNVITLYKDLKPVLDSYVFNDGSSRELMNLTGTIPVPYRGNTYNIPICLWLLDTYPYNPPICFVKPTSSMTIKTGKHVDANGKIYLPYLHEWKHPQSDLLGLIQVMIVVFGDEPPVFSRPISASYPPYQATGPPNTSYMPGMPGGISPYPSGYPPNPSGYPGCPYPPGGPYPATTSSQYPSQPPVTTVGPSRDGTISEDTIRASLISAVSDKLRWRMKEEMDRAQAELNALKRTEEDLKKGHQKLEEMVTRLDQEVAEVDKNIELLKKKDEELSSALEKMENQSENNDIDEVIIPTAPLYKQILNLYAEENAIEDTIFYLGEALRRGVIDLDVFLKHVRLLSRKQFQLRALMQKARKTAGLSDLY
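FP read-out: FITC-PTAP peptide, 50 nM final, binding Tsg101 binding domain, 10 uM final; 20 min, r.t.; 10 mM HEPES pH 7.5, 0.15 M NaCl, 0.01% Tween 20, 3 mM EDTA, 0.1 mM TCEP.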
* hit, by the source's call; i = inactive; ? = inconclusive; . = not tested or not shown; [ ] = remark or other dose. Hits are enriched below; roughly 6.8% of the tested compounds scored in any of these assays. Unless noted, calls come from the whole dose curve; as a rule, active = well fitted curve in the direction sought with a large enough effect; inconclusive = small, poorly fitted or top-dose-only effect, or another doubt; inactive = no such curve, though single readings can be large; an effect the other way counts as inactive or inconclusive. Potency is the fitted concentration of half-maximal effect.

SMILES	PINK1 expr mod	KB-V1 cytotox	SW480 rereplic	MCF10A rerep	KB-3-1 cytotox	TSG101-PTAP inh
CC(=O)n1cc(N(C(=O)CCl)c2ccc(Cl)cc2)c2ccccc21	-1%	?	2.6µM*	?	?	-3%
O=[N+]([O-])c1ccc(NN=Cc2cccc3ccccc23)cc1	1%	i	1.2µM*	?	i	-6%
COc1ccc(C(CCNCc2ccc(OC(C)C)cc2)c2ccccc2OC)cc1 (centres undefined)	-2%	23µM*	?	?	?	1%
Cc1ccc2cc(C#N)c(SCC(=O)N3CCCc4ccccc43)nc2c1C	0%	2.6µM*	-7%	6%	i	0%
CC1=CC(C)[C@H](/C=N/n2c(=O)[nH]c3c([nH]c4ccc(C)cc43)c2=O)C(C)C1 (some centres undefined)	3%	i	?	9.2µM*	?	2%
Cc1nnsc1-c1onc(C)c1C(=O)Nc1cc(Cl)cc(Cl)c1	?	16µM*	-36%	12%	i	-7%
Cc1ccc(CNc2ccc(S(=O)(=O)N3CCOCC3)cc2[N+](=O)[O-])cc1	-2%	5.2µM*	11%	12%	i	-1%
CC1CCN(C(=O)Cn2c(SCC(=O)Nc3nccs3)nc3ccccc32)CC1	-1%[38.3 µM]	4.6µM*	1%	16%	i	-8%
CNS(=O)(=O)c1cn(CC(=O)Nc2ccc(OC)c(Cl)c2)cc1S(=O)(=O)NC	0%	i	.	.	i	.
CCCN(CCC)C(=O)c1ccccc1C(=O)N(CCC)CCC	0%	8.2µM*	-5%	-1%	i	-8%
CCN(C[C@H]1N[C@@](C)(C(=O)OC)[C@H]2C(=O)N(Cc3ccccc3)C(=O)[C@@H]12)C(=O)C1CCCCC1	1%	i	1.5µM*	-5%	i	-2%
Cc1c(NC(=O)/C(C#N)=C/c2ccc(-c3cc(Cl)ccc3Cl)o2)c(=O)n(-c2ccccc2)n1C	3%	i	21µM*	19%	i	-6%
Cc1cccc(C)c1-n1ncc(C(=O)O)c1C1CCN(C(=O)OC(C)(C)C)CC1	1%	i	.	.	i	.
CCOC(=O)CN1C=C(c2ccc3ccccc3n2)C(C[N+](=O)[O-])c2ccccc21 (centres undefined)	1%	i	?	16µM*	i	-18%
COc1cc(NC(=O)c2cccnc2Sc2ccc(Cl)cc2)cc(OC)c1OC	0%	5.2µM*	5%	10%	i	-4%
N#Cc1ccc(NC(=O)Nc2cccc(C#N)c2)cc1	32µM*	i	16%	14%	i	-7%
CCCOc1c(Cl)cc(C(=O)N(Cc2cccc(OC)c2)C2CCS(=O)(=O)C2)cc1Cl (centres undefined)	0%	i	.	.	i	.
C(#Cc1ccc(C#CCN2CCOCC2)cc1)CN1CCOCC1	?	18µM*	8%	3%	i	-14%
CC(=O)N1CCN(Cc2nc3cc([N+](=O)[O-])ccc3n2C)CC1	-1%	i	2.9µM*	0%	i	-3%
O=C(CCCSc1ccccc1)Nc1ccc(Cl)c(S(=O)(=O)N2CCOCC2)c1	4%	2.6µM*	3%	14%	?	-2%
Oc1cc(-c2ccncc2)cc2cccnc12	0%	?	-6%	?	10µM*	-5%
Cc1c(C(=O)N2CCC(Cc3ccccc3)CC2)sc2ncnc(NCc3ccccn3)c12	0%	.	.	.	.	.
Cn1c(SCC(=O)Nc2cccc(C(=O)O)c2)nnc1-c1cc2cc(Br)ccc2o1	6%	i	-1%	-3%	i	0%
O=C(Nc1ccc(Cl)cc1Cl)[C@@H]1CC=C[C@@H]2CCN(C3CC3)C(=O)[C@@H]21	.	?	.	.	i	.
COCn1cnc(-c2ccccc2)c1-c1ccccc1	-1%	i	-5%	14%	i	0%
SMILES	PINK1 expr mod	KB-V1 cytotox	SW480 rereplic	MCF10A rerep	KB-3-1 cytotox	TSG101-PTAP inh
Cc1cc(C)c2oc(-c3cccc(NC(=O)c4ccc(Br)o4)c3)nc2c1	4%	i	.	.	i	.
COc1ccc(-c2cc(C(F)(F)F)n3nc(C(=O)N4CCCCC4)cc3n2)cc1OC	2%	10µM*	?	-4%	?	0%
Cc1ccc(S(=O)(=O)NCCc2nnc3ccc(SCc4ccccc4F)nn23)cc1	0%	i	.	.	i	.
Cc1c(C(=O)NCCc2ccccc2)oc2ccccc12	0%	i	2%	5%	i	-4%
Cc1ccccc1Cc1c(C)nc2c(C(=O)N3CCN(Cc4ccc5c(c4)OCO5)CC3)cnn2c1C	-2%[38.3 µM]	8.2µM*	12%	24%	i	-1%
CCN(Cc1ccccc1)S(=O)(=O)c1ccc(C(=O)N(CCCN(C)C)c2nc3cc(C)cc(C)c3s2)cc1	-2%	?	-14%	23µM*	?	-7%
COC(=O)c1ccc(/C=C/c2c(-c3ccc(OC)cc3)oc3ccc(N4CCOCC4)cc23)cc1	1%	?	?	?	?	-1%
NC(=O)[C@@H]1CSSCCC(=O)N[C@@H](CCCCN=C(N)N)C(=O)NCC(=O)N[C@@H](CC(=O)O)C(=O)N[C@@H](Cc2c[nH]c3ccccc23)C(=O)N2CCC[C@H]2C(=O)N1	.	.	1%	8%	.	.
Cc1ccc2cccnc2c1NC(=S)NC(=O)c1ccccc1	-4%[38.3 µM]	15µM*	10%	14%	i	-6%
Cc1nc2sccn2c1CN1CCOc2ccc(CN3CCN(c4ccc(F)cc4)CC3)cc2C1	0%	.	.	.	.	.
CCOC(=O)N1CCN(c2cc(C)c(C(C)=O)cc2F)CC1	1%[38.3 µM]	i	2%	15%	i	-10%
O=C(CN1C(=O)CCOc2ccccc21)Nc1cccc(S(=O)(=O)N2CCOCC2)c1	0%	?	-7%	-4%	i	-1%
CC(=O)c1ccc(OCCCC(=O)Nc2ccc(Cl)c(S(=O)(=O)N3CCOCC3)c2)cc1	2%	i	4%	17%	?	0%
O=C(NC(c1ccco1)c1cc(Cl)c2cccnc2c1O)c1ccc(Cl)cc1 (centres undefined)	.	i	.	.	i	.
COc1ccc(/C=N/Nc2nc3ccccc3s2)cc1O	-1%	?	-4%	15%	i	1%
